Insulin prom up – MIN6 insulin promoter up-regulation. MIN6 insulin promoter-GFP reporter, high-content imaging; stronger effect = higher value. z-score at 5 µM. 190,000 tested, 0.3% active;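 active means z-score above 3 at 5 µM with at least 500 cells counted in the well; inconclusive means wells under 500 cells, flagged as cytotoxic or low count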
WT yeast gro inh – growth inhibition of WT yeast, mitochondrial fusion screen | mitochondrial fusion phenotypic screen, WT strain | AID 1362 | inhibition, % at 10 µM | 190,000 tested, 2.1% active; in the data active means inhibition above about 58%; tested in S. cerevisiae
ROMK mod – human ROMK K+ channel modulation, primary screen; 130,000 tested, 2% active; B-score at 10 µM; AID 1918; P48048; Tet-inducible ROMK, thallium flux fluorescence; actives lie on both sides;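 active means signal ratio slope over the read window, or its plate-corrected B-score, at least 3 SD from the plate mean, either direction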;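 further: B-score of the F/F0 ratio slope over 7 to 12 s after thallium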
Target sequence (P48048 whole entry, looked up): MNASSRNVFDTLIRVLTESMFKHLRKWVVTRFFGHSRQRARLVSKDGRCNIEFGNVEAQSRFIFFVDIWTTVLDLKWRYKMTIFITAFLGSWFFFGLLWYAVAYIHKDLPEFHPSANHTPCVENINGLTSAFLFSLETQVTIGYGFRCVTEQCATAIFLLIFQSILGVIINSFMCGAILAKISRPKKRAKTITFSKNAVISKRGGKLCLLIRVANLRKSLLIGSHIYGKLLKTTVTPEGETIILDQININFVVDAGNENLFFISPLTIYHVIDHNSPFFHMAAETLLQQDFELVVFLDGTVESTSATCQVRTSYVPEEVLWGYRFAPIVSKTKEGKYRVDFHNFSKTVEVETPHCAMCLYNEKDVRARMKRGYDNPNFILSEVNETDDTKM
INS promoter inh – TRM-6 insulin promoter activity inhibition | TRM-6 cells (human fetal islet line), insulin promoter-eGFP reporter, imaging; reporter expression induced with tamoxifen | inhibition, % at 2 µM | 130,000 tested, 0.9% active | AID 1273;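 active means inhibition above the mean plus 3 SD, with well images judged a real hit on visual review, cut at about 60% in these data, passing the limit was not always enough; inconclusive means inhibition over the cutoff but images rejected on review; inactive means inhibition not above the cutoff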
L major viab – reduces viability of Leishmania major promastigotes. resazurin fluorescence viability. inhibition, % at 10 µM. 200,000 tested, 9% active; in the data active means inhibition above about 50%;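 further: promastigotes grown with compound for 44 hours at 28 °C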
Cl transport mod – modulates chloride dependent transport by human KCC2. AID 1456. Q9H2X9. 190,000 tested, 2.2% active. B-score of Tl+ flux slope (higher = more flux/activation; lower = inhibition) at 10 µM. KCC2 cells, thallium flux FluoZin-2 fluorescence;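 active means thallium flux slope and its plate-corrected score both differing from the plate sample mean at a set confidence after two filtering rounds, in either direction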;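 further: slope of fluorescence scaled to starting intensity during 10 to 20 s after thallium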
Active calls of the source: *; ? = inconclusive; nt = not tested or not shown. Most compounds without a hit are left out; they make up all but 12% or so of the library.

SMILES | Insulin prom up | WT yeast gro inh | ROMK mod | INS promoter inh | L major viab | Cl transport mod
CCn1c(C)c2c([n+]1CC)CC(C)(C)CC2=O | 0.32 | 16 | 1.6 | -29 | -6 | 0.16
COc1ccc(-c2csc(NC(=O)COC(=O)c3ccco3)n2)cc1 | 0.14 | -7 | -1.1 | -10 | 4 | 2
Cc1cc(C)n(-c2ccc(C(C)C)cc2)c(=O)c1C#N | 0.02 | 0 | 0.86 | 32 | -1 | -0.67
CCc1ccc(-c2nc(CN3CCC(C(=O)N4CCN(c5ccccc5)CC4)CC3)c(C)o2)cc1 | ? | 66* | nt | nt | 82* | 2*
Cc1cc(C)c(OCC(=O)Nc2nc(-c3ccccn3)cs2)c(C)c1 | 0.38 | 69 | 0.049 | -22 | 87* | -0.91
O=C(N/N=C/c1c(O)ccc2ccccc12)c1[nH]ncc1Br | ? | 5 | nt | 31 | 100* | 0.5
COc1ccc(NC(=O)CN(c2ccc([N+](=O)[O-])cc2)S(=O)(=O)c2ccccc2)c(OC)c1 | -0.59 | 4 | -1.5 | 22 | 75* | -1.9
CN1CCN(C(CC(=O)Nc2cccc(O)c2)C(=O)O)CC1 (stereo not drawn) | nt | 8 | 0.57 | nt | -3 | 0.39
CCN(CC)CCNC(CC(=O)Nc1ccc(Cl)cc1Cl)C(=O)O (stereo not drawn) | nt | 14 | 0.39 | 94* | -10 | -0.54
CCCCNC(=S)N/N=C/c1cccc(OCC)c1O | 0.23 | nt | nt | nt | nt | 0.27
COC(=O)c1cc(CNC(=O)c2cccc(Cl)c2Cl)ccc1OC | -0.34 | -6 | nt | -7 | 53* | -0.24
Cn1nc([N+](=O)[O-])nc1Oc1ccc2ccccc2c1 | nt | -10 | 1.5 | -27 | 9 | nt
O=C1c2cccc(OCC(=O)N3CCCc4ccccc43)c2CCN1Cc1ccc(F)cc1 | 1.7 | 65* | nt | -43 | 95* | -1.2
CC1CC(C)CN(S(=O)(=O)c2ccc(C(=O)NCc3ccco3)cc2)C1 (stereo not drawn) | -0.07 | 22 | 0.1 | nt | 11 | -0.066
Cc1c(N=Cc2ccc(Br)s2)cccc1[N+](=O)[O-] | 0.43 | -15 | 0.81 | nt | -3 | 1.6
O=C(c1ccc(-c2ccc([N+](=O)[O-])cc2)o1)N1CCCCC1 | -0.03 | 40 | -1.3 | 7 | 100* | -1.6
Cc1cc(C(=O)N/N=C/c2cc(Br)cc(Br)c2OC(=O)c2ccccc2)n[nH]1 | -0.36 | -47 | nt | nt | 81* | 0.19
COc1ccc(-c2cn(-c3ccc(Cl)cc3)c3[n+]2CCCCC3)cc1 | ? | nt | nt | nt | nt | 1.5
COc1ccc(C2(CNC(=O)c3cc([N+](=O)[O-])cc([N+](=O)[O-])c3)CCCC2)cc1OC | -0.4 | 18 | 0.33 | 0 | 100* | -0.098
Cc1cc(NC(=O)C(C)C)ncc1NC(=O)CCc1ccccc1 | nt | -16 | 0.86 | 22 | 1 | -0.044
Nc1ccc(/C=C/C(=O)c2cccs2)cc1 | 2.2 | 1 | -6* | -143 | 24 | -7.4*
CC(O)CNCCCOc1ccccc1OCc1ccccc1 (stereo not drawn) | -1 | -7 | 0.044 | nt | 99* | 0.95
CCCCC(=O)Nc1cccc(NC(=S)NC(=O)Cc2ccccc2)c1 | 0.09 | 1 | -0.53 | -7 | 52* | -0.68
COc1cccc(-c2cc(C(F)(F)F)c(C#N)c(=O)[nH]2)c1 | 0.61 | -17 | -0.35 | nt | 0 | -1
CSCC(C)N1CCC(CO)(CCc2ccccc2)CC1 (stereo not drawn) | -0.68 | -15 | -0.78 | nt | 82* | nt
SMILES | Insulin prom up | WT yeast gro inh | ROMK mod | INS promoter inh | L major viab | Cl transport mod
CCOc1ccc(CCNC(=O)CCN2C(=O)COc3ccccc32)cc1OCC | -0.1 | -8 | 0.64 | -23 | 2 | nt
CCCCNC(=O)c1cc2c(C)cc(C)cc2[nH]1 | 0.56 | nt | -0.053 | nt | nt | -0.13
O=C(COC(=O)c1ccc([N+](=O)[O-])s1)Nc1ncc(C(F)(F)F)cc1Cl | 0.74 | 82* | nt | nt | -6 | 0.39
COCC(C)n1c(C)cc(C(=O)CSc2ncccn2)c1C (stereo not drawn) | nt | 1 | 0.067 | 33 | -4 | 0.054
C=CCNC(=O)NC(=O)COC(=O)/C(C#N)=C/c1cc(C)n(CCC(C)C)c1C | 0.56 | 7 | nt | -21 | 0 | -1.5
Clc1ccc(-c2nc(N3CCCCC3)nc3ccccc23)cc1 | -0.49 | 59* | 0.017 | -5 | -2 | -0.16
CN1C(=S)SC(N(O)C(=O)NC2CCCCC2)C1(C)C (stereo not drawn) | -0.48 | 16 | nt | 18 | -7 | nt
COc1ccc(/C=C2\SC(=O)N(CCNC(=O)CCS(=O)(=O)c3ccc(C)cc3)C2=O)cc1 | 0.8 | -6 | nt | nt | 10 | -1.7
COc1ccc(OC)c(/C=N/NC(=O)c2ccc(N(C)S(=O)(=O)c3ccccc3)cc2)c1 | -0.86 | -5 | 0.081 | 27 | 99* | -0.27
O=C(NCC1COc2ccccc2O1)C1CCN(S(=O)(=O)c2cccc3nsnc23)CC1 (stereo not drawn) | nt | -13 | nt | -50 | 8 | 1.7
Cc1cccc2[nH]c3c(N4CCN(C(=O)c5ccco5)CC4)ncnc3c12 | -0.91 | 21 | 0.017 | nt | 82* | 0.04
CC(C)(CO)Nc1nc(N2CCCC2)nc(N2CCCC2)n1 | nt | 1 | nt | -305 | 100* | -0.34
O=c1[nH]ncc(N2CCN(C(c3ccccc3)c3ccccc3)CC2)c1Cl | -0.03 | 69* | -0.45 | -4 | 93* | -0.22
CC(C)n1cc(/C=C2/SC(=O)N(CC(=O)Nc3ccc4c(c3)OCO4)C2=O)c2ccccc21 | -0.55 | -4 | -0.87 | nt | 0 | nt
Cc1ccc(C2=NN3C(C2)c2ccccc2OC32C(=O)Nc3ccccc32)cc1 (stereo not drawn) | 1.1 | -4 | nt | -24 | 100* | -0.098
COc1ccc(C(C)=O)c(Oc2nc(CN3CCOCC3)nc3scc(-c4cccs4)c23)c1 | -2.1 | 9 | nt | -21 | 19 | -1.9
C/C=C(\C)CN1CCN(c2ccccc2F)CC1 | -0.68 | -1 | nt | nt | 8 | nt
CC1CN(c2oc(-c3cccs3)nc2C#N)CC(C)O1 (stereo not drawn) | 0.3 | 10 | 0.63 | nt | 1 | 0.85
CN1CCN(CC(=O)n2c3c(c4ccccc42)CCCC3)CC1 | -0.16 | 0 | nt | nt | 75* | 1.3
COc1ccc(C(=O)Nc2nc3ccccc3[nH]2)cc1S(=O)(=O)N1CCCC1 | nt | 11 | 0.63 | -6 | 59* | -0.5
COC(=O)c1ccc(-c2ccco2)n1Cc1nc(-c2ccc(OC)c(OC)c2)oc1C | -0.08 | 12 | nt | 0 | 66* | -0.46
CC(Sc1nc(N)cc(=O)[nH]1)C(=O)Nc1cccc(Cl)c1 (stereo not drawn) | 0.11 | -26 | nt | -12 | 56* | 1.4
O=C(c1ccccc1)c1cc(F)c(N2CCOCC2)cc1Cl | -1.5 | 2 | 0.069 | 61 | -2 | nt
COc1cccc(-c2c3c([nH]c(=O)c2C#N)CCc2cc(OC)ccc2-3)c1 | -0.58 | nt | 0.057 | nt | nt | -0.027
CCN(CC(=O)Nc1ccccc1Br)Cc1nc2ccccc2c(=O)[nH]1 | 0.29 | 20 | nt | -67 | 3 | 0.51
Oc1cccc2c(NC(=S)Nc3ccc(SC(F)F)cc3)cccc12 | 0.35 | 65* | 0.65 | -7 | -3 | 0.43
